Screening results (PubChem BioAssay)
An excerpt weighted towards active compounds, which were near 4.1% of everything screened.
FMDV inh: High Throughput Screening for Foot and Mouth Disease Virus Antivirals; Potency, µM (titrated, usually from 57.9 µM), without a hit: top-dose activity change, negative = inhibition, actives largely listed as inhibitors; AID 1159524, 2015; 410,000 compounds, 1.2% hits; FMDV antiviral cell-based qHTS; calls by dose curve; tested in HEK293T cells; note: read-out not given here; nearly all actives have a fitted effect of over 45% in size
Sm TGR inh: qHTS Assay for the Inhibitors of Schistosoma Mansoni Peroxiredoxins. Potency, µM (top dose mostly 114 µM), for the others: at the top dose activity change, negative = inhibition, most hits filed as inhibitors. Schistosoma mansoni thioredoxin glutathione reductase (TGR), Q962Y6. purified TGR, DTNB reduction, TNB absorbance 405 nm. 360,000 compounds, 3% hits; note: nearly all actives have a fitted effect of over 60% in size
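TGR 20 nM + NADPH 100 uM (dispensed conc.), cpd preinc 15 min RT; start with NADPH (500 uM addition) then DTNB (15 mM addition). Kinetic TNB absorbance, 405 nm filter. Four-parameter Hill fit across titration.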
AMA1-RON2 inh: qHTS for Inhibitors of AMA1-RON; Towards Development of Antimalarial Drug Lead: Primary Screen; Plasmodium falciparum AMA1 (3D7) - RON2 peptide interaction; 360,000 compounds, 0.2% hits; Potency, µM (top dose mostly 58.2 µM), for the others: at the highest dose activity change, negative = inhibition, hits mostly inhibitors; AID 720542, 2013; AlphaScreen AMA1-biotinylated RON2 peptide binding;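 note: 0% = vehicle wells and -100% = peptide control; nearly all actives have a fitted effect of over 45% in size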
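AMA1 (3D7) with his tag at 25 nM final met compounds first, then biotinylated RON2 peptide at 25 nM; detection used donor plus acceptor beads, 10 µg/mL apiece, read by AlphaScreen after 30 min at room temperature.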
AmpC inh detg: qHTS Inhibitors of AmpC Beta-Lactamase (assay with detergent); P00811; AmpC hydrolysis of nitrocefin, absorbance 480 nm, 0.01% Triton; Potency, µM (titrated, usually from 114 µM), inactives show at the highest dose activity change, negative = inhibition, hits mostly inhibitors; 370,000 compounds, 0.041% hits;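 note: 0% = no-compound wells and -100% = no-enzyme wells; nearly all actives have a fitted effect of over 25% in size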
Target sequence (P00811 whole entry, looked up): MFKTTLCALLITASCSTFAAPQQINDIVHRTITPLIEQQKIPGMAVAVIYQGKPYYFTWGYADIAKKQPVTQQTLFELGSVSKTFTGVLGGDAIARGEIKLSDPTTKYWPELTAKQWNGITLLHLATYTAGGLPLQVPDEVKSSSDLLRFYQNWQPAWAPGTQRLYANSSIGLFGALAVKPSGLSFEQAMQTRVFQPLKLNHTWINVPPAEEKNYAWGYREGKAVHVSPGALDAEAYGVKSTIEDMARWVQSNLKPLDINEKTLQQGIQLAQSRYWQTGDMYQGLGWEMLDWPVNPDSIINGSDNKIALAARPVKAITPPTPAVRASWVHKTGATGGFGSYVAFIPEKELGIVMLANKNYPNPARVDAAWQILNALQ
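AmpC (5.3 nM in the dispensed reagent) in 20 mM phosphate pH 7.0 with 0.01% (detergent screen) or 0.0001% Triton X-100 was preincubated with compounds for 15 min at room temperature. Nitrocefin was then added from an 800 uM solution, and hydrolysis was followed at 480 nm.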
AmpC no deterg: qHTS Inhibitors of AmpC Beta-Lactamase (assay without detergent); AID 485341, 2010; Potency, µM (doses to about 57.1 µM), for inactives: top-dose activity change, negative = inhibition, hits mostly inhibitors; P00811; AmpC nitrocefin hydrolysis, absorbance 480 nm, 0.0001% Triton; 330,000 compounds, 0.52% hits;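 note: plate controls were no compound for no effect and no enzyme for full effect; nearly all actives have a fitted effect of over 20% in size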
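AmpC (5.3 nM in the dispensed reagent) in 20 mM phosphate pH 7.0 with 0.01% (detergent screen) or 0.0001% Triton X-100 was preincubated with compounds for 15 min at room temperature. Nitrocefin was then added from an 800 uM solution, and hydrolysis was followed at 480 nm.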
An asterisk follows results filed as active; ? = inconclusive; · = not tested or not shown; [ ] = remark or other dose. Unless noted, calls come from the whole dose curve; as a rule, active = well fitted curve in the direction sought with a large enough effect; inconclusive = small, poorly fitted or top-dose-only effect, or another doubt; inactive = no such curve, though single readings can be large; an effect the other way counts as inactive or inconclusive. Unless noted, % is set by controls: 0 for no effect and ±100 for the full control effect; potency is the fitted concentration of half-maximal effect.

SMILES	FMDV inh	Sm TGR inh	AMA1-RON2 inh	AmpC inh detg	AmpC no deterg
C[C@@H]1CN(Cc2ccc3c(c2)CN(C(=O)c2ccc(Oc4ccccc4)o2)CCO3)C[C@H](C)O1	-15.6%	·	·	·	·
COC(=O)CCCC1=CC2=C(c3ccccc3)C(=O)C(C)(OC(=O)C3CCCC3)C(=O)C2=CN1CCCCO (stereo not drawn)	18.1%	41.0%	12.3%	-2.7%	63.6%
Cc1cccc(N(Cc2cc(=O)[nH]c3ccccc23)C(=O)CCl)c1	20µM*	?	-6.8%	0.3%	-6.5%
COc1ccc(CN2C[C@H]3CCCN3c3cc(Br)ccc3S2(=O)=O)cc1	-27.3%	·	1.6%	·	20µM*
CCN(CC)S(=O)(=O)c1cccc(-c2n[nH]c(=S)n2Cc2ccccc2)c1	0.8%	-18.1%	85.2%	?	-36.1%[11.4 µM]
COc1ccc(C)cc1C(=O)CCC(=O)Nc1ccccc1N1CCOCC1	0.0%	22.4µM*	30.3%	?	31.0%
CCCn1c(SCC(=O)c2ccc3c(c2)NC(=O)CO3)nc2ccccc21	-20.5%	39.8µM*	29.7%	-1.4%	-34.0%
Cc1ccc(C(=O)N/C(=C\c2ccc(-c3ccccc3[N+](=O)[O-])o2)C(=O)NCCCN(C)C)cc1	?	8.91µM*	18.9%	-6.6%	62.4%
COc1ccccc1N1C(=O)C=C(Sc2nc(C)cc(C)n2)C1=O	?	1µM*	41.6%	-0.3%	18.6%
COc1ccc(NC(=O)C2Cc3c(-c4ccc(NC(C)=O)cc4)ccnc3O2)cc1OC (stereo not drawn)	-14.0%	·	-4.9%	·	·
CCc1nc2ccc(C(=O)Nc3ccc(OC)c(OC)c3)cn2c1N(C)Cc1ccc(N(C)C)cc1	-7.1%	·	31.6µM*	·	·
COc1ccc(CCNC(=O)CN(C)S(=O)(=O)c2ccc3c(c2)CCC(=O)N3)cc1OC	-24.8%	-0.4%	4.0%	5.4%	6.0%
O=S(=O)(c1ccc(-c2cnc(C3CC3)o2)cc1)N1CCN(c2ccc(F)cc2)CC1	0.0%	6.2%	·	26.1%	·
Fc1cccc(-n2ncc3c2ncn2nc(Cc4ccccc4)nc32)c1	9.4%	3.7%	·	-3.8%	·
COc1ccccc1N1CCN(Cc2ccc(OC)c(OC)c2OC)CC1	-12.2%	5.2%	-12.8%	?	-0.2%
COc1ccc([N+](=O)[O-])c(S(=O)(=O)c2ccccc2)n1	31.6µM*	0.1µM*	-10.7%	?	-28.2%
Clc1ccc(-c2nc3cnccn3c2Nc2ccc3c(c2)OCO3)cc1	0.0%	0.3%	-29.1%	?	22.4µM*
COc1ccc(/C=C/C(=O)c2cc(F)ccc2OC(=O)c2ccccc2)cc1OC	28.2µM*	·	-23.7%	·	·
O=C(NC(=S)NCC1CCCO1)c1ccccc1Br (stereo not drawn)	-18.8%	-12.8%	2.5%[11.6 µM]	?	-15.1%
COC(=O)C[C@H]1C=C[C@@H](NC(=O)NC2CCCCC2)[C@@H](CO)O1	-20.0%	·	-3.4%	·	·
COCCn1c(SCc2cccc([N+](=O)[O-])c2)nc2ccccc2c1=O	?	2.8%	-18.7%	4.2%	16.4%
C=CCn1c(O)c(N=Nc2ccccc2)c2ccccc21	-4.0%	39.8µM*	7.9%	-8.1%	-17.6%
COc1ccccc1CNC(=O)CCCn1c(=O)c2ccccc2n(CC(=O)Nc2c(C)cc(C)cc2C)c1=O	-20.4%	0.3%	·	8.0%	·
CN1/C(=C/C2CC(=O)N(c3ccc([N+](=O)[O-])cc3)C2=O)C(C)(C)c2ccccc21 (stereo not drawn)	-5.6%	12.6µM*	-6.2%	-11.5%	-42.6%
Cc1ccc(S(=O)(=O)CCC(=O)Nc2ccc(Br)cc2)cc1	-12.8%	13.3%	5.6%	4.5%	-14.0%
SMILES	FMDV inh	Sm TGR inh	AMA1-RON2 inh	AmpC inh detg	AmpC no deterg
CCOC(=O)c1[nH]c(Cc2[nH]c(C(=O)OCC)c(C)c2CCC(=O)OC)c(CCC(=O)OC)c1C	1.7%	7.94µM*	?	?	14.8%
O=C(NCCn1cccc1)c1cccc2ccccc12	26.7%	28.2µM*	-6.2%	-8.0%	-43.5%
CCc1nc2cc(C(=O)N(C)CC3CCCN(C)C3)cc(NC(=O)c3ccccc3OC)c2n1C (stereo not drawn)	-6.2%	·	·	·	·
NNC(=S)Nc1ccc(Cl)cc1	2.4%	-35.9%	31.4%	-0.3%	-38.4%
Cc1cccc(NC(=O)CN2c3ccccc3S(=O)(=O)c3ccccc32)c1C	-15.5%	-13.0%	·	-10.1%	·
CCc1cccc(CC)c1NC(=O)Cn1nnc2sc(-c3ccccc3)cc2c1=O	-10.8%	-6.0%	·	0.0%	·
COC(=O)CCC(=O)OC1(C)C(=O)C2=CN(Cc3ccc(OC)cc3)C(c3ccc(OC)cc3)=CC2=C(Br)C1=O (stereo not drawn)	8.4%	·	-4.7%	·	·
CCCNC(=O)CN1C(=O)c2cccnc2Sc2ccccc21	19.3%	0.5%	·	-1.9%	·
Cc1ccc(C(c2c(C)n(C)n(-c3ccccc3)c2=O)c2c(C)n(C)n(-c3ccccc3)c2=O)s1	-12.2%	25.1µM*	60.3%	-1.9%	10.6%
O=C(O)CCCCCNS(=O)(=O)/C=C/c1ccccc1	-3.7%	·	13.4%	-15.0%	-13.4%
N#CC1(NC(=O)Cn2ncc(Cl)c(Cl)c2=O)CCCCC1	?	17.8µM*	2.3%	-13.0%	25.1µM*
Cc1ccc(OCC(=O)Nc2nnc(SCc3cc(=O)c4ccccc4[nH]3)s2)cc1C	-16.3%	2.9%	·	5.0%	·
Cn1c(=O)c2c(nc(NCCc3ccccc3)n2Cc2ccc(F)cc2)n(C)c1=O	?	5.8%	-13.1%	0.6%	57.7%
CN1C(=O)CC(Nc2cccc3cccc(N)c23)C1=O (stereo not drawn)	-10.4%	31.6µM*	11.2%	7.6%	7.8%
COc1ccc(C(C(=O)Nc2ccc3c(c2)OCCO3)n2c(=O)c(-c3ccco3)nc3ccccc32)cc1 (stereo not drawn)	25.6%	·	-20.7%	·	·
